From PubChem BioAssay
Calls of active or inactive are those of the source. No rule for the calls is given here.

test: Brca1-Bard1 BiLC signal decrease – luminescence, single concentration, counter-screen for Mdm2/MdmX interaction inhibitor project, confirmation (AID 504668); conditions: Brca1/Bard1 bimolecular luciferase complementation counterscreen, at 8 µM, stronger effect = higher value

Structure (SMILES) | inhibition
COc1cccc(C(NC(C)=O)c2ccc3cccnc3c2O)c1 (centres undefined) | 29.3% (active)
COc1ccc(C2Oc3ccccc3C3=C2C(c2cccs2)n2ncnc2N3)cc1 (centres undefined) | 29.5% (active)
O=C(N/N=C/c1c(O)ccc2ccccc12)c1cccnc1 | 29.9% (active)
CC1=[N+](C)c2ccc3ccccc3c2C1(C)C | 28.2% (active)
Cc1nc(/N=C(\N)NC(=O)NC2CCCCC2)nc2ccccc12 | 34.4% (active)
CC1CCN(Cc2c(C(=O)N/N=C/c3ccccc3O)nnn2-c2nonc2N)CC1 | 32.5% (active)
Cc1cc(C2CCCCC2)n(O)c(=O)c1 | 32.2% (active)
COc1cccc(Nc2nc(NCCO)c3ccccc3n2)c1 | 27.7% (active)
C#CCOCCOCCOCCNc1nc(N2CCN(C(=O)CCCCCCCCCCNC(=O)Cn3cc(C[C@@H](C)O)nn3)CC2)nc(N2CCN(C(=O)CCCCCCCCCCNC(=O)[C@@H]([C@H](C)CC)n3cc(CCCCCN)nn3)CC2)n1 | 27.2% (active)
CC(C)(C)c1ccc(-c2nnc3sc(-c4ccccn4)nn23)cc1 | 30.2% (active)
COc1cc([N+](=O)[O-])cc(/C=N/NC(=O)c2ccc(NC(=O)c3ccc(C)cc3)cc2)c1O | 33.2% (active)
Cc1cc(C(=O)CCl)c(C)n1CCc1ccc(Cl)cc1 | 30.7% (active)
O=C(c1ccc(S(=O)(=O)c2ccccc2Cl)c([N+](=O)[O-])c1)N1CCN(Cc2ccccc2)CC1 | 29.6% (active)
Cn1c(=O)c(C#N)c(-c2ccc(F)cc2)c2cc(C(=O)c3cc(Cl)cc(Cl)c3O)cnc21 | 29.6% (active)
Cn1cccc1-c1cc(C(=O)N/N=C/c2cc(Br)ccc2O)[nH]n1 | 25.9% (active)
O=C(N/N=C/c1cc(Br)cc(Br)c1O)c1cccc(S(=O)(=O)N2CCOCC2)c1 | 29.6% (active)
O=C1[C@H]2[C@@H](c3ccc(F)cc3)N3C(=O)N(c4ccc(Br)cc4)C(=O)[C@@]3(Cc3ccc(Cl)cc3)[C@H]2C(=O)N1C1CCCCC1 | 27.8% (active)
C[C@@H](NC(=O)OC(C)(C)C)c1nnc(S(=O)(=O)Cc2ccccc2)o1 | 24.9% (active)
Cc1oc2c(Cl)c(Cl)c(O)c(CN(C)C)c2c1C(=O)c1ccc(Cl)cc1 | 26.8% (active)
COc1ccc(C(=O)N/N=C/c2cc(Br)ccc2O)cc1OC | 29.6% (active)
Cc1ccn2c(Nc3ccccc3C)c(-c3ccccn3)nc2c1 | 31.7% (active)
CCN1/C(=C/c2ccc3cccc(C)c3[n+]2CC)Sc2ccccc21 | 26.4% (active)
Cc1cc(C)c(S(=O)(=O)N2CCCCC2CCNC(=O)C(=O)NC2CC2)c(C)c1 (centres undefined) | 25.4% (active)
Nc1nc(Cl)nc2c1ncn2C1CC(O)C(CO)O1 (centres undefined) | 25.6% (active)
